Rows were chosen to be rich in hits. Some 2.8% of all compounds tested hit in one or more screens of this group.
RGS4 inhibitor – blocks human RGS4-accelerated GTP hydrolysis; P49798; Transcreener GDP fluorescence polarization, RGS4-accelerated GTP hydrolysis; Potency, µM (series often up to 114 µM), actives largely listed as inhibitors; hit rate 0.039% among 390,000; AID 504845; active = well fitted inhibition curve with a large enough effect; inconclusive = small, poorly fitted or top-dose-only effect; inactive = no such curve, though single readings can be large or run the other way; note: nearly all actives have a fitted effect of over 75% in size
Target sequence (P49798 whole entry, looked up): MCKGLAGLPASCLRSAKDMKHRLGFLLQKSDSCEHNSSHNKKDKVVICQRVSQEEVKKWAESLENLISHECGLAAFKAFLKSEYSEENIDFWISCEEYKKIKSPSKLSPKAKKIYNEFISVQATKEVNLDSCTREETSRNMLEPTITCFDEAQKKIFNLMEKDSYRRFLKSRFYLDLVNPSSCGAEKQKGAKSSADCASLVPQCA
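MLSMR compounds (23 nl, pin-transferred) preincubated 10 min at room temperature with a 500nM (2x) first reagent, then RGS4 at 900nM (2x) plus Transcreener GDP mix added; fluorescence polarization (620/688 nm) read before and after 90 min at 30 °C.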
PI4K2A block – inhibitors of human PI4K2A. Q9BTU6. purified PI4K2A, ADP-Glo luminescence, 1 h; hits give low values. activity change, negative = inhibition, % at 76.9 µM. hit rate 0.13% among 420,000. AID 1346378; in the data active = activity change below about -50%; inconclusive = mostly about -30% to -49%
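ADP-Glo luminescence measured ADP generated by PI4K2A enzyme (4 ug/mL before mixing) with 1.2 mM PI substrate (pre-mix) and 300 microM ATP (pre-mix). Tris pH7.5 buffer with MgCl2, Triton X-100; 1 h reaction at ambient temperature.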
D3 ag – activates the human D3 dopamine receptor. D3R DiscoveRx beta-arrestin cells, luminescence, 90 min. max activation, %. hit rate 0.58% among 410,000. AID 652048; in the data active = max activation above about 30%
Target sequence (P35462 whole entry, looked up): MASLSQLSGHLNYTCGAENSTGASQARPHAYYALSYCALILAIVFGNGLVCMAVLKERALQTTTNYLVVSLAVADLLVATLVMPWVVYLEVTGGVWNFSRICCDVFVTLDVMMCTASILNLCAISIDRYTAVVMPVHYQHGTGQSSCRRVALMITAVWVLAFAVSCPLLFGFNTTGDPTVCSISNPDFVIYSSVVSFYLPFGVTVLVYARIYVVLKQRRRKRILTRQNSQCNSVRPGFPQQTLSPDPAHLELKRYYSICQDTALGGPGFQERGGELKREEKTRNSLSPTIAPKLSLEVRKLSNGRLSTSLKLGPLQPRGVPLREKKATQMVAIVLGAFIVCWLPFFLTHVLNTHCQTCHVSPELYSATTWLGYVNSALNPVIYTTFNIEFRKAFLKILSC
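Cells at 1500/well, incubated overnight, then treated with pinned compounds (dopamine as control) for 90 min at 37 degrees C. DiscoveRx reagent added for 30 - 60 minutes at room temperature; luminescence read.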
DRD3 antagonist – blocks the human D3 dopamine receptor; hit rate 2.5% among 360,000; max response, negative = inhibition, %; D3R cells, DiscoveRx beta-arrestin luminescence, antagonist mode; hits give low values; P35462; AID 652054; in the data active = max response below about -50%; inconclusive = no clear call, values can overlap the other calls
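Cells expressing the human receptor were seeded at 1500 cells/well, incubated overnight at 37 degrees C in 5% CO2, then exposed to library compounds with dopamine controls for 90 minutes at 37 degrees C before luminescent detection.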
LDHA inh – blocks human lactate dehydrogenase A; purified LDHA, NADH/diaphorase-resazurin fluorescence; hits give low values; activity change, % (values are at about 110 or 230 µM); hit rate 0.15% among 480,000; in the data active = activity change below about -30%; inconclusive = mostly about -25% to -30%
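Remaining NADH was detected by diaphorase (0.133 mg/mL) converting 37 µM resazurin to fluorescent resorufin, read at 0 and 20 minutes. The preceding 5-minute room-temperature reaction used 2 nM LDHA, 0.2 mM sodium pyruvate and 0.06 mM NADH at pH 7.4.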
Akt phos inh – inhibitors of Akt phosphorylation; Neuro2A IGF-stimulated pAkt S473 HTRF, 20 min; hits give low values; activity change, % for hits at 50 µM; hit rate 0.32% among 360,000; in the data active = activity change below about -80%; inconclusive = mostly about -51% to -80%
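Neuro2A cells in DMEM with 0.5% FBS, overnight at 37 deg C, given compound at single 50 µM final, then IGF (6 nM final) for 20 min at 37 deg C. Lysed; phospho-Akt Ser473 by HTRF after 24 h, 665/615 ratio.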
Numbers stand for hits; – = inactive; ? = inconclusive; · = no result given; ! = not active in a repeat.

SMILES	RGS4 inhibitor	PI4K2A block	D3 ag	DRD3 antagonist	LDHA inh	Akt phos inh
O=C(CN(C(=O)c1cccc([N+](=O)[O-])c1)C1CCCCC1)Nc1ccc(Cl)c([N+](=O)[O-])c1	–	–	–	-79.1	–	–
COc1ccc2nc(/C=C/c3ccc(OC)c(OC)c3OC)sc2c1	·	·	·	·	–	·
O=C(/C=C/c1ccc(O)cc1)c1ccccc1	–	-74.6	–	–	–	–
CCOC(=O)c1c(C)nc2sc3c(=O)n(-c4ccc(OC)cc4)cnc3c2c1-c1ccc(OC)cc1	–	–	–	–	–	-111%
Cc1nc2cc(NC(=O)C(C)Oc3ccc(C#N)cc3)ccc2o1 (stereo not drawn)	·	·	·	·	–	·
O=C(NCc1ccc(F)cc1)c1nc(Cc2c[nH]c3ccccc23)no1	·	·	·	·	–	·
O=C(Nc1nc(-c2c[nH]c3ccccc23)cs1)C1CCC1	·	·	·	·	–	·
COc1cc(CNC2CCCC2)c(Br)cc1OC1CCCC1	–	–	–	–	–	–
C#CC(=O)N(c1cc(OC)ccc1OC)C(C(=O)NC1CCCC1)c1cccs1 (stereo not drawn)	–	–	–	-62.2	–	–
O=c1c2c(-c3ccccc3)csc2ncn1/N=C/c1cccc([N+](=O)[O-])c1O	–	–	–	-51.8	–	–
Cc1noc2c1C(c1ccc(N(C)C)cc1)C1=C(CC(C)(C)CC1=O)N2 (stereo not drawn)	–	–	–	-78	–	–
CC(C)(C)NC(=O)COC(=O)c1cc(-c2ccccc2)nc2c1cnn2Cc1cccc(F)c1	·	·	·	·	–	·
COc1ccc(-c2csc(NC(=O)c3cccc(S(=O)(=O)N4CCN(C)CC4)c3)n2)cc1	–	–	–	-51.3	–	·
CCC(C)Sc1cccc(-c2nc3ccc(C)cn3c2NC2CCCCC2)c1 (stereo not drawn)	–	–	53.3!	–	–	–
CCOc1cc(C(=S)N2CCCC2)ccc1OC	–	–	–	?	–	–
c1ccc([C@H]2CN3C(=N2)Sc2ccccc23)cc1	–	–	–	-51.7	–	–
CSCCCN1CCCC(CO)(Cc2ccccc2F)C1 (stereo not drawn)	–	–	–	-56.2	–	–
OCCC1CN(Cc2ccc(F)cc2)CCN1CCCc1ccccc1 (stereo not drawn)	–	–	–	-57.7	–	–
C/C(=N\NC(=O)c1ccccc1Cl)c1ccccn1	–	–	–	?	–	–
CCn1c(=O)c(C(=O)NCCN2CCCCC2)c(O)c2ccccc21	–	–	–	-92.5	–	–
CC1=NN(c2cccc([N+](=O)[O-])c2)C(=O)C1	–	-50	–	–	–	–
Cc1nc(N)sc1-c1csc(Nc2cccc(C(=O)O)c2)n1	?	–	–	–	–	–
Cc1oc(-c2ccc(Cl)cc2)nc1CN1CCCC(C(=O)NCc2ccco2)C1 (stereo not drawn)	–	–	–	-73	–	–
CN1CCc2ccccc2Cc2[nH]c3ccccc3c2CC1	?	–	–	-110.3	–	–
CCc1nnc(NS(=O)(=O)c2ccc(NC(=S)NC(=O)/C=C/c3ccc(C(C)C)cc3)cc2)s1	?	–	–	-128.9	–	–
SMILES	RGS4 inhibitor	PI4K2A block	D3 ag	DRD3 antagonist	LDHA inh	Akt phos inh
CCOc1ccccc1N1CC(C(=O)Nc2nccs2)CC1=O (stereo not drawn)	–	–	–	–	–	-124%
COc1ccc(CCNC(=O)C(=O)NCC2CCCN2S(=O)(=O)c2ccc(OC)cc2)cc1 (stereo not drawn)	–	–	34	–	–	–
O=C1c2ccccc2C(=O)N1CCCCc1cn(C[C@H]2CC[C@@H]([C@@H]3CC[C@H](Cn4cc(CCCCN5C(=O)c6ccccc6C5=O)nn4)O3)O2)nn1	–	–	51	–	–	–
CCCc1nc(SC)ncc1C(=O)NCCc1ccc(Cl)cc1	·	·	·	·	–	·
COc1ccc(NC(=S)N(CCCN2CCOCC2)C(C)c2cc3cccc(OC)c3o2)cc1 (stereo not drawn)	–	–	–	–	–	–
CC[C@@]12C(=O)N(c3ccc(OC)cc3)C(=O)N1[C@H](c1cccc(C)c1)[C@@H]1C(=O)N(Cc3ccccc3)C(=O)[C@@H]12	–	–	45	–	–	–
Cc1ccc2ccc(C3C(=O)c4ccccc4C3=O)nc2c1	–	–	–	-63.5	–	·
O=C(O)c1cccc(C(=O)Cc2ccccc2)c1	–	-70.8	–	–	–	–
Cc1n[nH]c(=S)n1/N=C/c1ccccc1OCc1ccc(Cl)cc1	–	–	–	-51	–	–
CC(C)C[C@@H](CN)NC(=O)c1nc[nH]c1C(=O)N[C@@H](C)C(=O)CNC[C@H](CC(C)C)NC(=O)c1nc[nH]c1C(=O)N[C@@H](CC(=O)O)C(=O)O	–	–	–	–	–	–
O=C(NC1CCCCC1)c1sc(=S)n2c1[nH]c(=O)c1ccccc12	?	–	–	?	–	–
CCCCN(CC)CCNC(=O)C1c2cc(OC)c(OC)cc2C(=O)N2CCc3ccccc3C12 (stereo not drawn)	–	–	–	-76	–	–
O=C(CCN1CCN(c2ccccc2)CC1)NNC(=O)Cc1ccccc1Cl	–	–	–	?	–	–
Cc1noc(C)c1S(=O)(=O)Nc1c(NCc2ccccc2)c2ccccc2oc1=O	·	·	·	·	–	·
CNCCOc1ccccc1OC(C)C	–	–	–	-79	–	–
CN(C)C(=O)C1CCN(c2oc(-c3ccco3)nc2C#N)CC1	·	·	·	·	–	·
CCN(CC)CCOC(=O)c1cccc(Br)c1	–	–	–	-57.7	–	–
O=C(O)/C(=C/C=C/c1ccccc1)NC(=O)c1ccccc1	·	·	·	·	–	·
COc1ccc2cc3cc(C(=O)NCCCN4CCC(C)CC4)oc3nc2c1	–	–	–	-58	–	–
Cc1ccc(NN2C(=O)C=CC2=O)cc1	–	–	–	–	–	–
CC(=O)Nc1ccc(NC(=O)CC(C)c2ccccc2)cc1 (stereo not drawn)	·	·	·	·	–	·
CCN(CC)C(=O)c1[nH]cnc1C(=O)N[C@@H](C)C(=O)OCc1ccccc1	–	–	–	–	–	–
Cc1ccc2nc(-c3ccc(C)s3)cc(C(=O)NCc3ccccn3)c2c1	·	·	·	·	–	·
NC(=O)[C@H](Cc1cc2ccccc2s1)NC(=O)[C@@H]1CC2(CC(c3cccc(NC(=O)[C@@H]4CCC(=O)N4)c3)=NO2)CN1C(=O)/C=C/Sc1ccccc1 (stereo partly drawn)	?	–	–	–	–	–
COCC1CCN(Cc2cn(-c3ccccc3F)nc2-c2cc(C)sc2C)CC1	–	–	–	-84	–	–
SMILES	RGS4 inhibitor	PI4K2A block	D3 ag	DRD3 antagonist	LDHA inh	Akt phos inh
CCCCNC(=O)NC12CC3CC(CC(C3)C1)C2	–	–	–	–	–	–
CCN(CC)CCCC(C)Nc1c2ccc(Cl)cc2nc2ccc(OC)cc12 (stereo not drawn)	21.2µM	–	–	·	–	·
CCOC(=O)C1(CCOC)CCN(Cc2nc(-c3cccs3)oc2C)CC1	–	–	–	?	–	–
CC1CN(CCOc2ccccc2-c2ccccc2)CC(C)O1 (stereo not drawn)	–	–	–	?	–	–
COc1cc(OC)c(C2=CCN(C(=O)COc3ccc(F)cc3)CC2)c(OC)c1	·	·	·	·	–	·
Cc1oc(-c2nc(C#N)c(N(C)C)o2)cc1S(=O)(=O)N(C)Cc1ccccc1	·	·	·	·	–	·
Cc1cccc(N2CCN(C(=O)Cn3ncc4c3-c3cc(C)ccc3OC4)CC2C)c1 (stereo not drawn)	–	–	32	·	–	·
